Measured values as given in ChEMBL document CHEMBL3988442, “University of Dundee, Small-Polar-MMV Screening Library” (2021).
For some assays here: Results with a measured potency or affinity are listed apart.

Legend:
Design in all cases: scale not given: direction of the effect not stated beside the values
[1] = target: Protein translocase subunit SecA (Escherichia coli (strain K12)) (UniProt P10408); assay: Assay to Identify E. coli SecA ATPase Inhibitors; format: functional; details: 30 µM
[2] = target: T1, Ubiquitin-activating enzyme e1, putative (Leishmania donovani (strain BPK282A1)) (UniProt E9BSI1); assay: Leishmania donovani Ubiquitin Activating Enzyme (LdE1); format: functional; details: 30 µM
T1 sequence (whole entry): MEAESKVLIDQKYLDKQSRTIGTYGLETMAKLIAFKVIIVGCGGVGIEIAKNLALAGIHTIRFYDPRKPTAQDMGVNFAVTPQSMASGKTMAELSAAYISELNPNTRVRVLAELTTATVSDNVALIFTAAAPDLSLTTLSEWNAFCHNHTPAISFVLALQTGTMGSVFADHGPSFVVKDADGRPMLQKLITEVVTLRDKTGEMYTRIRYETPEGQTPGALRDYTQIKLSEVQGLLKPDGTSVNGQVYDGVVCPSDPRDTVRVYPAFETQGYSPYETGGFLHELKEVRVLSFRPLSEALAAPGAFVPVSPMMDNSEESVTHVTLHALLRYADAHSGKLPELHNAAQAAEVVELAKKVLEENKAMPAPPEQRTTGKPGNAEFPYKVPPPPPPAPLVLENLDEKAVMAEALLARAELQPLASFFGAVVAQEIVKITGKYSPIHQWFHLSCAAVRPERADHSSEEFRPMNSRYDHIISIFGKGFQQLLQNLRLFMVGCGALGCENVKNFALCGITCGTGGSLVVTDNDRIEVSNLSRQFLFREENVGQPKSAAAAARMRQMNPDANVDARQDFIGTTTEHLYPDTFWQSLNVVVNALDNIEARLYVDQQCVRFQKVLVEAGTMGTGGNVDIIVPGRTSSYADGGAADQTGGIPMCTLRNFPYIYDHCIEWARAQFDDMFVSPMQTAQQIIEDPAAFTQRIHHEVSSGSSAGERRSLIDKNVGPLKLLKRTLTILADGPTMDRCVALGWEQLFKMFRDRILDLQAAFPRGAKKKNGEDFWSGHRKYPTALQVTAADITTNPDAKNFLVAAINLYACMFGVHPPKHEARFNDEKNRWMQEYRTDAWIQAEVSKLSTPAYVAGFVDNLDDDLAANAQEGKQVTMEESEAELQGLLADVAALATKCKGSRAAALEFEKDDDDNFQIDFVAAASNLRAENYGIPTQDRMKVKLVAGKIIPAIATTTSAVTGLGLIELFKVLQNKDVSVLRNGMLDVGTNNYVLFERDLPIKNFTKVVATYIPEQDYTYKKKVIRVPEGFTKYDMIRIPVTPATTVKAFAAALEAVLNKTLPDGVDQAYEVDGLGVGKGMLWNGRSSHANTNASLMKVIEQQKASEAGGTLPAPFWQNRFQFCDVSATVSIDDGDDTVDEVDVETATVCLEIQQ

[3] = target: AMP-activated protein kinase, AMPK (Homo sapiens) (UniProt P54646+O43741+P54619+Q9UGJ0+Q9Y478+Q13131+Q9UGI9); assay: AMP-dependent Kinase enzyme assay. An in vitro enzyme assay that detects ADP turnover that is directly proportional to AMPK activity. This uses naive AMPK that is activated during the assay with MK-8722; format: functional; details: 30 µM
[4] = target: Sialic acid-binding Ig-like lectin 9 (Homo sapiens) (UniProt Q9Y336); assay: Hs-Siglec9 ALPHAscreen SOP 20170721; details: 10 µM
Sequence of Sialic acid-binding Ig-like lectin 9 (Homo sapiens) (Q9Y336 whole entry): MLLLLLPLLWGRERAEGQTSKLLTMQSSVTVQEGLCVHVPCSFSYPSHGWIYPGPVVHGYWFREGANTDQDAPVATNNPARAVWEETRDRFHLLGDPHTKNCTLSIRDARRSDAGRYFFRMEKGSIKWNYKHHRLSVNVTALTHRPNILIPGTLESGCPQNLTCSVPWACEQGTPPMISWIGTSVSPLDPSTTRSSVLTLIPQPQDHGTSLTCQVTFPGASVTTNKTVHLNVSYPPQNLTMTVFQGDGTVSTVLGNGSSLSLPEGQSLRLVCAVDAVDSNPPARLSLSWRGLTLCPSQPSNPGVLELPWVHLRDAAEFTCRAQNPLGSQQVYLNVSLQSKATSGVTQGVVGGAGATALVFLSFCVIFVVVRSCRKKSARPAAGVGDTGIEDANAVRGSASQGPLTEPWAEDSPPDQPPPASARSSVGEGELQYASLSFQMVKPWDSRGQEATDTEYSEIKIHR

[5] = test system: Trypanosoma cruzi; assay: Trypanosoma cruzi phosphomannomutase and mannose-1-phosphate guanylyltransferase assay; format: functional; details: 10 µM
[6] = target: T2, Arginase-2, mitochondrial (Homo sapiens) (UniProt P78540); assay: in vitro enzyme assay to detect the production of urea directly proportional to the activity of Arginase II; format: functional; details: 33.3 µM; further: in the data most compounds retested in dose-response had high values
T2 sequence (whole entry): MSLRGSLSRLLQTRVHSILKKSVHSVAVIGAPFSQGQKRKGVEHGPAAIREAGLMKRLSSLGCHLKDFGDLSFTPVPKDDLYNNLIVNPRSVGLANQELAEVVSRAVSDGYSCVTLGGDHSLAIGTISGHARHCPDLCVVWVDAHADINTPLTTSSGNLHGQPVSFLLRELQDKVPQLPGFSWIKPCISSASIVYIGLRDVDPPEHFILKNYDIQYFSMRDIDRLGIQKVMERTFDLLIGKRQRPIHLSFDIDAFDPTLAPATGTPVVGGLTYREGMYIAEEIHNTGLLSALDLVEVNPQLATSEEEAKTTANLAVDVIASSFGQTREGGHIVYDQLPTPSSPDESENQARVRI

[7] = target: T3, Proteasome subunit beta (Trypanosoma cruzi) (UniProt O96673); assay: Trypanosoma cruzi proteasome chymotrypsin-like activity (TcProtChymo) assay.; further: in the data most compounds retested in dose-response had high values; format: functional; details: 9.37 µM
T3 sequence (whole entry): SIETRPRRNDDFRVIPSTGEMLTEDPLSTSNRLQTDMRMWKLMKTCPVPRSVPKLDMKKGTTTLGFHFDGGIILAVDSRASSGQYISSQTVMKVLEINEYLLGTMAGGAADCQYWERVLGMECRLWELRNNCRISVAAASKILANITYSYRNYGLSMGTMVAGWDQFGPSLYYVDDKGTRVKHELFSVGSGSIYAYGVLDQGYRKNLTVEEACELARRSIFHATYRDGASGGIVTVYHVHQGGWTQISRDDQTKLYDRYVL

[8] = species on record: Homo sapiens; assay: To identify inhibition of the IFN signalling (Jak-Stat) pathway via expression of an eGFP reporter gene under the control of an IFN-stimulated response element (ISRE) containing MxA promoter.; format: functional; details: 30 µM
[9] = target: T4, Tyrosyl-tRNA synthetase, putative (Trypanosoma cruzi (strain CL Brener)) (UniProt Q4DSP6); assay: Trypanosoma cruzi tyrosyl tRNA synthetase (TcYRS) _High Tyrosine SOP; format: functional; details: 30 µM; further: in the data most compounds retested in dose-response had high values
T4 sequence (whole entry): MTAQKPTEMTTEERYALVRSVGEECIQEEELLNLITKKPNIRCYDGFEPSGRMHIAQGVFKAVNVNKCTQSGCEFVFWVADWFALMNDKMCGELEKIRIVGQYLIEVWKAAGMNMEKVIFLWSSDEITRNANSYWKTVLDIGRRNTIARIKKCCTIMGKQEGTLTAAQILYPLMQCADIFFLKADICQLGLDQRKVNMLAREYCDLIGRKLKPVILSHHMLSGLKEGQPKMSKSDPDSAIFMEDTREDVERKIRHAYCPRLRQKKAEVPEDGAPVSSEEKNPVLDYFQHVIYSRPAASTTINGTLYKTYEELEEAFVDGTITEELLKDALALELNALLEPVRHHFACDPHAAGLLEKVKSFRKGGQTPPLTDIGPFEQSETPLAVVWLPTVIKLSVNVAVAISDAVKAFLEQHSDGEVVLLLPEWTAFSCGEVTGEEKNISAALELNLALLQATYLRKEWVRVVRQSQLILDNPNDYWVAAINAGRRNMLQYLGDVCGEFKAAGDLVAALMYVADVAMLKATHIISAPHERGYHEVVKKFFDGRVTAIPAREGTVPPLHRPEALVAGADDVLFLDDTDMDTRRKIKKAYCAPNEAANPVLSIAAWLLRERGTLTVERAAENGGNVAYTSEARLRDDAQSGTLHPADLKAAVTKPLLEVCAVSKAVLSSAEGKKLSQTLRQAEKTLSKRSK

[10] = target: T4, Tyrosyl-tRNA synthetase, putative (Trypanosoma cruzi (strain CL Brener)); assay: Trypanosoma cruzi tyrosyl tRNA synthetase (TcYRS) SOP; format: functional; details: 30 µM
[11] = target: Chromo domain-containing protein 1 (Saccharomyces cerevisiae (strain ATCC 204508 / S288c) (Baker's yeast)) (UniProt P32657); assay: ScCHD-1 Enzyme Inhibition Assay; format: functional; details: 30 µM; further: in the data most compounds retested in dose-response had high values
Sequence of Chromo domain-containing protein 1 (Saccharomyces cerevisiae (strain ATCC 204508 / S288c) (Baker's yeast)) (P32657 whole entry, the tested form may be a part): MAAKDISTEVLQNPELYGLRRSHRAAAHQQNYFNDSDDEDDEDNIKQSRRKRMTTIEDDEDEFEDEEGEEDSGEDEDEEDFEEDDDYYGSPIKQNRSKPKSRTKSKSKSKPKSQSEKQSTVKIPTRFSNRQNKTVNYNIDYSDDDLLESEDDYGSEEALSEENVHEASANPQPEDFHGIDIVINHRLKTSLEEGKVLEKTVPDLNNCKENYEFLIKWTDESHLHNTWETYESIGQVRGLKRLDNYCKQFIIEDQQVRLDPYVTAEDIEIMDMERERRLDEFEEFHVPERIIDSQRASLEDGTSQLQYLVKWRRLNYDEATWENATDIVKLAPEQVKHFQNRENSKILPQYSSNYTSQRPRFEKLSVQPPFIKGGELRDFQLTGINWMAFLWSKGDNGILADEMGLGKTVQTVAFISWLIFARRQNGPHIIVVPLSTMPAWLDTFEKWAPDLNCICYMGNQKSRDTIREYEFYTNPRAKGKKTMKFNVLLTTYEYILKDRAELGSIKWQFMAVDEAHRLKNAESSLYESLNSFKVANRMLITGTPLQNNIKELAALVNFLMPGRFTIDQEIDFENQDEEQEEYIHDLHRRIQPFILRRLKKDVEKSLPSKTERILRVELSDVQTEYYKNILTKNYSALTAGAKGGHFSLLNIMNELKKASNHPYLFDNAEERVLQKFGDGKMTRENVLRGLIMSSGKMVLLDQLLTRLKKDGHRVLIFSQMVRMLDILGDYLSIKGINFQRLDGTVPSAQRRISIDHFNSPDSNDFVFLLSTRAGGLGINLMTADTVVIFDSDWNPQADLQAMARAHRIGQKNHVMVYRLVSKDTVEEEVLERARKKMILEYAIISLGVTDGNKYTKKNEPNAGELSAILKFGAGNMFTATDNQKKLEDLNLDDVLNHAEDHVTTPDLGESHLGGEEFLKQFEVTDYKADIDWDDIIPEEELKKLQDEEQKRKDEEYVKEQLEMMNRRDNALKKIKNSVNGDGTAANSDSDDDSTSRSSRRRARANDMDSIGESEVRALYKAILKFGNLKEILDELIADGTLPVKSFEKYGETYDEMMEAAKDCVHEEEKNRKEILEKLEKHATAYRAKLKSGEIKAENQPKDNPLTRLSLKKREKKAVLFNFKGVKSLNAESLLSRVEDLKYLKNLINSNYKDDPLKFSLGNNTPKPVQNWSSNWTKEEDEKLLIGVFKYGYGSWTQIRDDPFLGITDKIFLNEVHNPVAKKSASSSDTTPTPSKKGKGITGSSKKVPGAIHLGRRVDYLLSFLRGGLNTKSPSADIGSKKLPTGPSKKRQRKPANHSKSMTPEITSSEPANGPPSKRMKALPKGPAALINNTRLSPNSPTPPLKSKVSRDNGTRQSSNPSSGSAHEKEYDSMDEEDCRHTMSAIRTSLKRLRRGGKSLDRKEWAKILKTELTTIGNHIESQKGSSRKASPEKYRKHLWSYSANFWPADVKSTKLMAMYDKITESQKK

Sequence of Protein translocase subunit SecA (Escherichia coli (strain K12)) (P10408 whole entry): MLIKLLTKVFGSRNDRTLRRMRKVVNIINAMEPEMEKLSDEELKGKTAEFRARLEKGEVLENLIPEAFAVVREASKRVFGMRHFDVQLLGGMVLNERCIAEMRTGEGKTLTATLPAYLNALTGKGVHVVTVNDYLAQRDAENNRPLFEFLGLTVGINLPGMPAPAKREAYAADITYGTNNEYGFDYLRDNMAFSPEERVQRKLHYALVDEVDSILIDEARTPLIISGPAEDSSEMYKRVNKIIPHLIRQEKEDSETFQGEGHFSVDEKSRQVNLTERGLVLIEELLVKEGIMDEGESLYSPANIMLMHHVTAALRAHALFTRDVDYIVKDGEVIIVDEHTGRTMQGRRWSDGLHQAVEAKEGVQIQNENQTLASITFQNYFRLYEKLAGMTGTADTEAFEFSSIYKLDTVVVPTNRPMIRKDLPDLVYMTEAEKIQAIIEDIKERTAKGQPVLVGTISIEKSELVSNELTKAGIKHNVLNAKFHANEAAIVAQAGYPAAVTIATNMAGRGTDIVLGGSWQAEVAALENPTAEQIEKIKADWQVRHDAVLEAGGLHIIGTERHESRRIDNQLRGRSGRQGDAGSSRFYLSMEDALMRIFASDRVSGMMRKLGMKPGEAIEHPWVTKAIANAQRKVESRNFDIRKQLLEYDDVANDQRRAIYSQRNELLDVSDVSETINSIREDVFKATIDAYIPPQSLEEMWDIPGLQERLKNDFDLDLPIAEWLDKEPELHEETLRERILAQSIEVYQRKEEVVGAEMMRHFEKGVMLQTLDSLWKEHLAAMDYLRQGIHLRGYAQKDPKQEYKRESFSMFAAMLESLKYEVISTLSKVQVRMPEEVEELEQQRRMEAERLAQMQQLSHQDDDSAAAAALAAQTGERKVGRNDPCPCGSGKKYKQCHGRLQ

Row | SMILES | Percent Effect [1] [%] | Percent Effect [2] [%] | Percent Effect [3] [%] | Percent Effect [4] [%] | Percent Effect [5] [%] | Percent Effect [6] [%] | Percent Effect [7] [%] | Percent Effect [8] [%] | Percent Effect [9] [%] | Percent Effect [10] [%] | Percent Effect [11] [%]
1 | COc1cccc2ccn(CCC(=O)N3CCCC(C(=O)O)C3)c12 (stereo unspecified) | -7.04 | 21.1 | 5.95 | -0.508 | 3.8 | -1.18 | 14.1 | 6.03 | 2.13 | 10.4 | -7.67
2 | COc1ccc(C(O)CNC(=O)NCc2csc(C)n2)cc1 (stereo unspecified) | -3.31 | 18.9 | 1.28 | 1.81 | 6.41 | -2.03 | 19.6 | 11.3 | 7.92 | -8.54 | -6.16
3 | O=C(NCCNc1ncccn1)N1CCCC(C(F)(F)F)C1 (stereo unspecified) | -2.28 | 10.8 | 3.11 | -0.403 | -2.12 | -1.43 | 7.59 | 6.58 | 4.76 | 19.5 | -5.39
4 | Cc1cc(C)c2c(OCC(=O)NC(C)C)nn(C)c2n1 | -3.72 | 10.8 | -1.72 | 25.4 | 7.72 | 11.4 | 6.9 | 10.7 | 0.529 | 12.2 | -13
5 | CCOC(=O)N1CCN(c2nc(NC)c3ccccc3n2)CC1 | -3.25 | 4 | -1.05 | 9.22 | 4.52 | -5.46 | 6.1 | 3.01 | 1.06 | 5.13 | -1.69
6 | CN(Cc1ccc(F)cc1)C(=O)NCC1(N2CCOCC2)CCSC1 (stereo unspecified) | 2.92 | 16.2 | -0.11 | 22.3 | 2.12 | 1.43 | 15.9 | 14.5 | 3.7 | 17.1 | -8.64
7 | Cc1cc(CN(C)C(=O)NC2CCS(=O)(=O)C2)no1 (stereo unspecified) | -1.09 | 13 | -2.73 | -9.19 | 6.37 | 6.11 | 11.2 | 6.33 | 4.76 | 18.8 | -18.4
8 | C[C@H]1C[C@@H]2CCN(C(=O)c3ccncn3)C[C@H]2O1 | -5.91 | 0 | -1.04 | -0.649 | 1.56 | 2.08 | 1.27 | -2.6 | 5.94 | 8.54 | -3.12
9 | O=C(COc1coc(CN2CCCCC2)cc1=O)Nc1ccccc1Cl | -4.47 | 4 | 6.82 | 3.14 | -2.16 | -8.28 | 12.2 | -3.22 | 10.6 | 12.8 | 0.706
10 | Cc1cc(F)ccc1OC1(C(=O)O)CCN(Cc2ccncc2)CC1 | -4.32 | 16 | -6.71 | 19.8 | 3.21 | 13.5 | 11.7 | 10 | 10.4 | 21 | -4.33
11 | Cc1ncccc1O[C@H]1CCN(C(=O)c2cccs2)CC[C@@H]1O | -1.97 | -9.46 | 7.91 | 0.722 | -2.17 | -2.09 | 2.03 | 4.21 | 1.07 | -1.3 | -0.631
12 | O=C(CCc1ccccc1)N1CCn2cc(Cn3cncn3)nc2C1 | -2.68 | 0 | 5.15 | 7.21 | -3.45 | -3.23 | 14.6 | 22.4 | 1.06 | -1.28 | 1.43
13 | Cc1nc(C)n(CC2CCCCN2CC(=O)NC2CCOCC2)n1 (stereo unspecified) | -5.64 | 18.2 | 6.87 | 5.39 | 6.37 | -6.05 | 5.07 | -0.818 | 3.88 | 19.5 | -7.41
14 | N#Cc1cc(NS(=O)(=O)c2ccc(C(=O)O)cc2F)ccc1F | -2.74 | -13.5 | -2.89 | 0.735 | -0.472 | 4.41 | -3.24 | -0.301 | 0.493 | 1.24 | -0.823
15 | CN(CCCOc1ccccc1)C(=O)CN1CCc2cncnc2C1 | -1.71 | 26.3 | -41.1 | 4.54 | 9.24 | -0.719 | 10.6 | -5.43 | 30.1 | 38.3 | -11.5
16 | CC(Cn1cccn1)NC(=O)CCc1ccc(S(N)(=O)=O)cc1 (stereo unspecified) | -7.11 | 18.2 | -0.578 | 3.31 | 6.37 | -2.74 | 7.03 | 11 | 6.67 | 23.5 | -9.46
